Our source for the growth values is PubChem BioAssay (NCI).

Test systems include SR leukemia; RPMI-8226 leukemia; OVCAR-8 ovarian; OVCAR-5 ovarian; OVCAR-4 ovarian; SK-OV-3 ovarian; IGROV1 ovarian; OVCAR-3 ovarian; HS 578T breast; NCI/ADR-RES ovarian; T-47D breast; BT-549 breast; MDA-MB-435 melanoma; SW-620 colon; MCF7 breast; HCT-116 colon; HCC-2998 colon; KM12 colon.
Common to all, as to experiment: NCI-60 one-dose screen, 48 h (100 = growth as untreated, 0 = no growth, -100 = all killed)
What all share (settings): 10 µM unless noted

Compounds without any hit were thinned out: in the full panel of roughly 83,000, 20% have a hit.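 The test compound was applied at a single concentration to cells in 96-well plates for 48 hours, and percent growth was recorded.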 Unmarked numbers belong to inactive results. Activity calls are given as the source filed them. How the source made its calls: active means growth percent below 10; inactive means the rest.

As for `COC1/C=C\OC2(C)Oc3c(C)c(O)c4c(O)c(c(CN(C)CCO)c(O)c4c3C2=O)NC(=O)/C(C)=C\C=C/C(C)C(O)C(C)C(O)C(C)C(OC(C)=O)C1C` (stereo not given), the growth in the assay with SR leukemia was 91.2%; in the assay with RPMI-8226 leukemia it was 86.4%; in the assay on OVCAR-8 ovarian, 90.7%; with OVCAR-5 ovarian it was 91.7%; with OVCAR-4 ovarian, 84.5%; with SK-OV-3 ovarian, 96.6%. For the same compound, the growth in the assay with IGROV1 ovarian was 95.9%; with OVCAR-3 ovarian, 111%; in the assay with HS 578T breast, 104%; in the assay with NCI/ADR-RES ovarian it was 103%; with T-47D breast it was 89.3%; in the assay on BT-549 breast, 105%. Moreover, the growth is 111% with MDA-MB-435 melanoma; 105% with SW-620 colon; 91.6% in the assay on MCF7 breast; 107% in the assay with HCT-116 colon; 121% in the assay on HCC-2998 colon; 106% with KM12 colon.

For the compound `COc1ccc2nc3cc(Cl)ccc3c(N3CCN(c4nccc(Nc5ccc(Cl)cc5)n4)CC3)c2c1`, the growth with SR leukemia is 30.4%; in the assay with RPMI-8226 leukemia, 43.9%; with OVCAR-8 ovarian, 80.7%; in the assay with OVCAR-5 ovarian it was 90.6%; with OVCAR-4 ovarian, 60.7%; with SK-OV-3 ovarian, 88.4%. Moreover, the growth in the assay with IGROV1 ovarian was 83.1%; with OVCAR-3 ovarian, 49.5%; with HS 578T breast, 84.3%; with NCI/ADR-RES ovarian, 80.7%; in the assay on T-47D breast, 32.2%; in the assay on MDA-MB-435 melanoma, 78.7%. For the same compound, the growth in the assay with SW-620 colon was 73.7%; with MCF7 breast, 41.6%; with HCT-116 colon, 12%; with HCC-2998 colon, 92.3%; in the assay on KM12 colon, 62.3%.

For `CC#CC#Cc1cccc(=O)o1`, the growth in the assay on SR leukemia was -9.17% (active); in the assay on RPMI-8226 leukemia, 45.6%; with OVCAR-8 ovarian it was 65.8%; with OVCAR-5 ovarian, 101%; in the assay with OVCAR-4 ovarian it was 91.6%; in the assay on SK-OV-3 ovarian it was 104%. For the same compound, the growth in the assay on IGROV1 ovarian is 65.1%; with OVCAR-3 ovarian, 7.67% (active); with HS 578T breast, 70.9%; in the assay on NCI/ADR-RES ovarian, 90.1%; in the assay on T-47D breast, 59.9%; in the assay on BT-549 breast, 38.1%. Also, the growth in the assay on MDA-MB-435 melanoma is 15.2%; in the assay on SW-620 colon it was 27.3%; with MCF7 breast, 29%; in the assay with HCT-116 colon it was 30.9%; with HCC-2998 colon, 95.8%; in the assay on KM12 colon, 58.8%.

Consider `CN1CCN(Cc2ccc(NC(=O)c3[nH]ncc3Nc3ccnc4ccsc34)cc2)CC1`, for which the growth in the assay on SR leukemia was -12.5% (active); with RPMI-8226 leukemia, 19.2%; in the assay on OVCAR-8 ovarian, 21.5%; in the assay with OVCAR-5 ovarian, 18.1%; in the assay with OVCAR-4 ovarian it was 12.5%; with SK-OV-3 ovarian, 34.7%. In addition, the growth was 24.2% in the assay with IGROV1 ovarian; 22.6% in the assay on OVCAR-3 ovarian; 54.6% in the assay with HS 578T breast; 93.5% in the assay with NCI/ADR-RES ovarian; 63.1% in the assay with BT-549 breast; 61.7% in the assay with MDA-MB-435 melanoma. For the same compound, the growth is 20.6% in the assay on SW-620 colon; 12.9% in the assay on MCF7 breast; 10.1% in the assay with HCT-116 colon; 33% with HCC-2998 colon; 12.3% with KM12 colon.

Regarding `COc1ccccc1-c1ccc2c(N)c(C(=O)c3ccc4c(c3)OCO4)sc2n1`, the growth is 9.21% (active) in the assay with SR leukemia; 62.2% in the assay on RPMI-8226 leukemia; 73.8% in the assay with OVCAR-8 ovarian; 87.7% in the assay on OVCAR-5 ovarian; 95.7% with OVCAR-4 ovarian; 78.3% with SK-OV-3 ovarian. For the same compound, the growth in the assay with IGROV1 ovarian is 78.1%; with OVCAR-3 ovarian, 69.8%; in the assay on HS 578T breast it was 87.6%; in the assay with NCI/ADR-RES ovarian it was 38.7%; in the assay on BT-549 breast, 71.4%; in the assay on MDA-MB-435 melanoma it was 2.68% (active). Besides, the growth was 42.2% with SW-620 colon; 36.3% with MCF7 breast; 42.4% in the assay on HCT-116 colon; 71.4% with HCC-2998 colon; 53.8% in the assay on KM12 colon.

In the case of `Cc1cc(=O)oc2cc(Oc3nc(-c4cccs4)cn4c(-c5cccs5)cnc34)ccc12`, the growth in the assay on SR leukemia was 45.6%; in the assay with RPMI-8226 leukemia, 70.3%; with OVCAR-8 ovarian it was 52.5%; in the assay on OVCAR-5 ovarian, 93.8%; with OVCAR-4 ovarian it was 54.1%; with SK-OV-3 ovarian, 90.6%. For the same compound, the growth is 79.2% in the assay with IGROV1 ovarian; 68% with OVCAR-3 ovarian; 67.6% with HS 578T breast; 53.4% in the assay with NCI/ADR-RES ovarian; 54.7% with T-47D breast; 61.3% with MDA-MB-435 melanoma. Besides, the growth in the assay with SW-620 colon is 56.7%; in the assay with MCF7 breast, 59.9%; with HCT-116 colon, 58.7%; in the assay on HCC-2998 colon, 78.1%; with KM12 colon, 59.6%.

Turning to `O=C1Nc2ccccc2/C1=C/C(=N/c1nnc(-c2ccc(Cl)cc2)s1)c1ccccc1`, the growth in the assay with SR leukemia was -27.6% (active); with RPMI-8226 leukemia, -14.4% (active); in the assay with OVCAR-8 ovarian it was 10.4%; in the assay with OVCAR-5 ovarian, 72.6%; in the assay with OVCAR-4 ovarian it was 57.3%; with SK-OV-3 ovarian, 75.9%. Also, the growth in the assay on IGROV1 ovarian was 21%; in the assay with OVCAR-3 ovarian, -70.1% (active); in the assay on HS 578T breast it was 80.1%; in the assay on NCI/ADR-RES ovarian it was 41%; in the assay on T-47D breast, 65.9%; in the assay on MDA-MB-435 melanoma, 41.7%. For the same compound, the growth with SW-620 colon was -52.6% (active); in the assay on MCF7 breast, 28.5%; with HCT-116 colon it was -58.5% (active); in the assay with HCC-2998 colon, 99.8%; in the assay with KM12 colon, 66.4%.

Turning to `COc1ccc(-c2cnoc2-c2cc(OC)c3c(c2)OCCO3)cc1`, the growth with SR leukemia was 3.75% (active); in the assay on RPMI-8226 leukemia it was -8.88% (active); in the assay on OVCAR-8 ovarian, 9.43% (active); with OVCAR-5 ovarian it was 31.9%; with OVCAR-4 ovarian it was 50.4%; with SK-OV-3 ovarian, 11.7%. The growth in the assay on IGROV1 ovarian is 29.2%; in the assay with OVCAR-3 ovarian it was -18.6% (active); in the assay with HS 578T breast it was 45.7%; with NCI/ADR-RES ovarian, 3.01% (active); in the assay with BT-549 breast, 3.85% (active); in the assay with MDA-MB-435 melanoma, -27.9% (active). The growth in the assay with SW-620 colon was 19.5%; in the assay on MCF7 breast, 12.4%; in the assay on HCT-116 colon it was -12.3% (active); in the assay on HCC-2998 colon, 8.32% (active); in the assay with KM12 colon it was 3.62% (active).

For `CC1(C)CC(C(=O)OCCCCCCCCCCC[P+](c2ccccc2)(c2ccccc2)c2ccccc2)C(C)(C)N1O` (stereo not given), the growth is -58.4% (active) in the assay on SR leukemia; -43.8% (active) in the assay with RPMI-8226 leukemia; -39% (active) with OVCAR-8 ovarian; -62.9% (active) in the assay with OVCAR-5 ovarian; -31.5% (active) in the assay with OVCAR-4 ovarian; -19.5% (active) in the assay on SK-OV-3 ovarian. Further, the growth is -58.7% (active) with IGROV1 ovarian; -95.9% (active) with OVCAR-3 ovarian; -44% (active) with HS 578T breast; 14.6% with NCI/ADR-RES ovarian; -42.1% (active) in the assay on BT-549 breast; -70.3% (active) with MDA-MB-435 melanoma. The growth is -81% (active) in the assay with SW-620 colon; -80.6% (active) with MCF7 breast; -8.91% (active) in the assay on HCT-116 colon; -84.9% (active) in the assay on HCC-2998 colon; -94.6% (active) in the assay with KM12 colon.
